Bioassay records as filed in PubChem.
Pf Dd2 inh – Plasmodium falciparum Dd2 growth inhibition; P. falciparum Dd2 growth, SYBR Green, 72 h; AID 1347417; 4.3% of 120,000 active; Potency, µM (series often up to 28.9 µM), for inactives: at the highest dose activity, negative = inhibition, hits mostly inhibitors; active means well fitted inhibition curve with a large enough effect;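 further: plate controls were DMSO vehicle for no effect and reference drug for full effect; nearly all actives have a fitted effect of over 65% in size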
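Infected erythrocytes (Dd2, 0.3% parasitemia, 2.5% hematocrit final) are added to compound in RPMI-1640/Albumax II medium, grown 72 h at 37C in low oxygen, then lysed with saponin/Triton-X containing SYBR Green and read by fluorescence.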
* marks the source's active call; other numbers are inactive results; i = inactive; ! = a repeat was not active; [ ] = another dose, or the depositor's remark. The entries come from a sample that favours hits as a whole. Potency means the concentration at half of the fitted maximal effect.

SMILES	Pf Dd2 inh
CC(C)(Oc1ccc(Cl)cc1)C(=O)Nc1cccc(-c2cn3cccnc3n2)c1	11µM*
O=C(O)C1CCCN(Cc2ccccc2OCCCN2CCOCC2)C1 (stereo not given)	-1%
COc1ccc(S(=O)(=O)NC[C@H]2COCc3nc4cc(C)ccc4n32)cc1	-7%[44.1 µM]
Cc1ccc(-c2cccc(CN3CCCC(c4nc5ccc(C)cc5c(=O)[nH]4)C3)c2)c(C)c1 (stereo not given)	7.9µM*!
COc1ccccc1-c1[nH]nc2ncc(-c3ccnn3C)nc12	5%[44.1 µM]
CCCN1C(=O)CCc2cc(NC(=O)c3ccc4c(c3)OCO4)ccc21	-30%
CCNC(=O)N1CC(c2nnc(-c3ccncc3)o2)C2(CCOCC2)C1 (stereo not given)	i
CN(C)C[C@@H]1CN(c2ncccn2)C[C@H]1NC(=O)c1cnccn1	4%
CC(=O)N1CC[C@H](c2nnc(-c3cccnc3)o2)C1	12%[44.1 µM]
N#Cc1ccc(N2CCCn3nc(CCC(=O)N4CCCC4)cc3C2)nc1	-11%
O=C(NCC1CC1)C1CN(c2ccccc2)C(=O)N1 (stereo not given)	2%[44.1 µM]
CC(C)NC(=O)N[C@H]1C[C@H]2C(=O)NC[C@@H](CCC(=O)N3CCN(C)CC3)N2C1	25%[44.1 µM]
Cc1cc(C)n(Cc2ccc(C(=O)N3CCC(N4C[C@H](O)C[C@H]4C(=O)NC4CCCCC4)CC3)o2)n1	5µM*
CCCCN(Cc1ccsc1)C(=O)c1cnc(Nc2ccccc2)nc1	-15%
NC(=O)[C@@H](Cc1c[nH]c2ccccc12)NC(=O)[C@@H]1CN(C(=O)Nc2ccccc2)CCN1C(=O)c1cccs1	i
Cc1cc(C)cc(N2CC(c3nc(-c4cccc(Cl)c4)no3)CC2=O)c1 (stereo not given)	32%
COc1ccc(-c2cc(N3CCCN(C(=O)c4ccc(C)nc4)CC3)n[nH]2)cc1	i
O=C(Cn1ccn2nc(-c3ccc(F)cc3)c(CO)c2c1=O)Nc1ccc2c(c1)OCO2	-21%
O=C(NCc1ccccc1)N1CC[C@H](c2nc3ccc(F)cc3[nH]2)C1	i
Cn1cc(CN2CCN(c3cnccn3)CC2)c(-c2ccc(C3CCCCC3)cc2)n1	10µM*
COc1cc2c(cc1OC)C(COc1ccc3c(C)cc(=O)oc3c1)N(C(=O)c1ccc(Cl)cc1)CC2 (stereo not given)	8.9µM*
O=C1NCc2ccccc2CC12CCN(Cc1cc(O)ccc1[N+](=O)[O-])C2 (stereo not given)	0%
N#Cc1ccc(C(=O)N2CC[C@H]3C(=O)NCCCCCCN(Cc4ccncc4)[C@@H]3C2)cc1	1%
COCC(=O)N[C@@H]1CN(Cc2cc(F)c(F)c(F)c2)C[C@H]1CO	33%
O=C(NCc1nnc2ccc(-c3ccccc3)nn12)c1ccc(Cl)cc1	-19%
SMILES	Pf Dd2 inh
COc1ccc(Cn2c(SCc3ccc(C(=O)NC4CCCCC4)cc3)nc3ccncc32)cc1	7.9µM*
COc1cccc(CNC(=O)c2c[nH]c3ncccc23)c1	-10%[44.1 µM]
CC1(c2ccccc2)N(Cc2cccnc2)C(=O)OC12CCN(C(=O)Cc1cccc(F)c1)CC2 (stereo not given)	i
CC1CCN(C(=O)Cn2c(-c3cccs3)cc3cc(Cl)ccc32)CC1	-8%
N#Cc1ccc(CN2C[C@@H](CO)[C@H](c3ccncc3)C2)cc1	12%
CCOC(=O)c1c(C)n(-c2ccccc2)c2ccc(OC(=O)COc3ccccc3)cc12	43%
COc1cccc(CN2CCC([C@H]3[C@@H](OC)C(=O)N3C(C)C)CC2)n1	-29%
O=C(NC[C@H]1O[C@@H]2C[C@@H](CC(=O)N3CCOCC3)O[C@@H]2[C@@H]1O)Nc1cccc(Cl)c1	11%
COc1ccc2c(c1)CN(Cc1ccc(C(F)(F)F)cc1)CC[C@H]1COC(=O)N21	i
Cc1ccc(Cn2c(=O)n(Cc3ccc(C(=O)NC4CCN(Cc5ccccc5)CC4)cc3)c(=O)c3ccccc32)cc1	7%
Cc1ccc(C)c(NC(=O)C(C)N(c2ccccc2)S(C)(=O)=O)c1 (stereo not given)	33%
Cc1ncc2n1C(=O)N(C1CCN([S+](=O)([O-])c3cccc(C(F)(F)F)c3)CC1)C2	i
CCN1c2ccccc2-n2cccc2C12CCN(C(=O)Nc1ccccc1C(F)(F)F)CC2	2.8µM*
CC(=O)N1CCC2(CC1)OC(=O)C(C)=C2C(=O)Nc1ccccc1C(F)(F)F	14%
CCC(Nc1ccc(-c2nc(-c3ccccn3)no2)cc1[N+](=O)[O-])c1ccccc1 (stereo not given)	3.5µM*
O=C(Cn1cccc1-c1nc(-c2ccccc2)no1)Nc1ccccc1Cl	13%
Cc1ccc(C)c(N(C)C(=O)C2CCN(c3ncnc4c3nc3n4CCCCC3)CC2)c1	8.9µM*
O=C1NCCCCCN(C(=O)NC2CCCCC2)[C@H]2CCCC[C@@H]12	17%
COc1cccc(CN2CCNC(=O)C2CC(=O)N2CCNC(=O)C2)c1OC (stereo not given)	10%
CCOc1ccc2c(c1)c(=O)c(S(=O)(=O)c1ccccc1)cn2CC(=O)Nc1ccccc1OC	11µM*
OCc1cccc(-c2ccc3ncc(Nc4ccc(OCCN5CCCC5)cc4)n3n2)c1	0.79µM*
COc1cccc(-c2nc(-c3nnn4c3COC(c3ccc(C)cc3)C4)no2)c1OC (stereo not given)	-4%
Cc1cn2nc(C(=O)NCc3ccccc3C)cc2c(=O)[nH]1	25%
Cc1cccc(NC(=O)CSC2=Nc3ccccc3C3=NC(CC(=O)NCc4cccs4)C(=O)N23)c1 (stereo not given)	3.2µM*
CCCn1cnnc1CNC1CCC2(CCNCC2)CC1	-13%
SMILES	Pf Dd2 inh
Cc1nc(CN2CCN(CC3(O)CNCCOC3)CC2)cs1 (stereo not given)	-3%
CC(C)Cn1c(CN2CCSCC2)cnc1S(=O)(=O)Cc1ccccc1	-22%
CCc1nc2c(c(-c3ccc(Cl)cc3)n1)CCN(C(=O)c1ccc(OC)cc1)CC2	i
CN1C[C@@H](NC(=O)c2ccc(F)cc2)C[C@H]1c1nc(-c2ccccc2)no1	11µM*
O=C(COc1ccccc1)Nc1ccc([C@@H](O)[C@H]2COCC(=O)N2CC2CC2)cc1	-1%[44.1 µM]
CC(C)CCN1CCCC2(CC(Cc3ccccc3)=NO2)C1 (stereo not given)	-18%[44.1 µM]
CN1CCC(N2CCN(S(=O)(=O)c3ccc(F)cc3)CC2)C1=O (stereo not given)	28%
O=C(NCc1ccncc1)c1c(OCC2CC2)cc(=O)n2c1CCCCC2	-10%
COCCCNC(=O)C1c2ccccc2C(=O)N(C2CCCCC2)C12CCCCC2 (stereo not given)	-4%
COCCNC(=O)C[C@@H]1C[C@H]2O[C@H](CNC(=O)NC(C)C)[C@@H](O)[C@H]2O1	-7%[44.1 µM]
O=C(NCc1ccccc1-n1cccn1)C1NCCc2[nH]cnc21 (stereo not given)	10%
O=C(c1ccccn1)N1CCn2c(nn(-c3ccc(Cl)cc3)c2=O)C1	9%
COc1ccc(-c2nc3scc(CCNC(=O)Cc4ccc(F)cc4)n3n2)cc1	-12%
COC[C@@H]1CN(Cc2c(OC)cccc2OC)C[C@H]1c1ccncc1	4.5µM*
O=C(Nc1ccc2c(N3CCOCC3)ncnc2c1)c1ccccc1C(F)(F)F	i
Cc1ccc(-c2nn(-c3cccc(F)c3)cc2CN(C)CCO)o1	7.9µM*
Cc1ccccc1CNC(=O)c1ccc(-n2c(C)cc3c2CCCC3)cc1	10µM*
